Experimental data: PubChem BioAssay (NCI)
“And” between values parts separate entries of the source, which are not always exact repeats. Identical values can stand only once. The panel holds about 83,000 compounds, 20% with a hit somewhere; the sample as a whole holds those more often.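 Method: cells in 96-well plates; compound added at one concentration; 48 h incubation; percent growth measured; values under 10 scored active.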 The source made the active and inactive calls.

test system: MDA-MB-435 melanoma; test: NCI-60 one-dose screen, 48 h (100 = growth as untreated, 0 = no growth, -100 = all killed); details: 10 µM unless noted

SMILES	growth
OCCCc1ccccc1	108% (inactive)
S=c1nn[nH]n1C1CCCCC1	102% (inactive)
CC1=CC(=O)C=CC1=Nc1ccc(N(C)C)cc1	59.4% (inactive) and 6.47% (active)
Nc1nc(=S)c2[nH]cnc2[nH]1	12.3% (inactive) and 5.49% (active)
O=c1[nH]c(=S)[nH]n1C(=S)n1[nH]c(=S)[nH]c1=O	110% (inactive)
CN(C)C(=N)N=C(N)N	109% (inactive) and 124% (inactive)
COc1ccc2nccc(Cl)c2c1	108% (inactive)
COc1ccc(CCn2cnn3c(=O)c4ccccc4nc3c2=O)cc1OC	103% (inactive) and 119% (inactive)
N=C(N=C(N)N)N1CCOCC1	108% (inactive) and 106% (inactive)
N#CC(=S)Nc1ccc(Cl)c(Cl)c1	6.5% (active)
O=C1C(=O)c2ccccc2C(O)=C1CC=C(Cl)Cl	43.8% (inactive) and 52.5% (inactive)
CCOC(=O)C1=C(C)NC(C)=C(C(=O)OCC)C1	95.4% (inactive) and 97.6% (inactive)
COc1ccc(CCO)cc1	109% (inactive)
COc1ccc(/C=N/Nc2nc3ccccc3s2)cc1	83.3% (inactive)
Nc1ccccc1SC1CC(=O)N(c2ccc(I)cc2)C1=O (configuration not stated)	91.8% (inactive)
Clc1ccc2c(c1)N(C1CCCN(Cc3ccccc3)C1)c1ccccc1S2 (configuration not stated)	5.2% (active)
COc1ccc([N+](=O)[O-])cc1OC	109% (inactive) and 107% (inactive)
NC(=O)Cc1nc(O)cc(=O)[nH]1	106% (inactive)

SMILES	growth
N=C(N)N1CCc2ccccc2C1	96% (inactive) and 95.6% (inactive)
Clc1ccc2sc(-c3ccccc3)nc2c1	95.4% (inactive)
COc1cc2oc3cc(=O)cc4oc(-c5ccccc5)cc(c2c2c1CCC(c1ccccc1)O2)c43 (configuration not stated)	69.2% (inactive)
CC(C)(C)C1=CC(=O)C(C(C)(C)C)=CC1=O	97.8% (inactive) and 110% (inactive)
Oc1ccc(O)c(-c2ccccc2)c1	81.8% (inactive)
COc1ccc(CCl)c(C)c1OC	108% (inactive)
CCNC1=CC(=O)c2ncccc2C1=O	-91.7% (active)
O=C1C=CC(=O)N1Cc1ccco1	95.8% (inactive)
CC(C)=NOC(C)C(=O)O (configuration not stated)	97.2% (inactive)
Cc1cc2nc3ccc(=[N+](C)C)cc-3sc2cc1N	-68.9% (active) and -41.4% (active)
c1ccc2c[n+](Cc3ccc4ccccc4n3)ccc2c1	90.3% (inactive)
COc1cc([C@@H]2c3cc4c(cc3[C@H](O)[C@H]3COC(=O)[C@@H]23)OCO4)cc(OC)c1OC	-23.1% (active) and -44.3% (active)
NNC(=O)Nc1ccccc1	103% (inactive)
Cc1nc2c(=O)[nH]c(=S)[nH]c2[nH]c1=O	107% (inactive) and 102% (inactive)
Oc1cccnc1CN1CCOCC1	109% (inactive) and 99.3% (inactive)
O=C1c2ccccc2CN1c1ccccc1	97.9% (inactive)
COC1C(OC(N)=O)C(O)C(Oc2ccc3c(O)c(NC(=O)c4ccc(O)c(CC=C(C)C)c4)c(=O)oc3c2C)OC1(C)C (configuration not stated)	98.6% (inactive) and 98.8% (inactive)
C/C=C/C(=O)OCCCCCCCCCCCC	115% (inactive)

test system: SW-620 colon; test: as above; details: 10 µM unless noted

SMILES	growth
OCCCc1ccccc1	107% (inactive)
S=c1nn[nH]n1C1CCCCC1	99.8% (inactive)
CC1=CC(=O)C=CC1=Nc1ccc(N(C)C)cc1	105% (inactive)
Nc1nc(=S)c2[nH]cnc2[nH]1	23.3% (inactive) and 15.9% (inactive)
O=c1[nH]c(=S)[nH]n1C(=S)n1[nH]c(=S)[nH]c1=O	98.5% (inactive)
CN(C)C(=N)N=C(N)N	108% (inactive) and 105% (inactive)
COc1ccc2nccc(Cl)c2c1	101% (inactive)
COc1ccc(CCn2cnn3c(=O)c4ccccc4nc3c2=O)cc1OC	101% (inactive) and 112% (inactive)
N=C(N=C(N)N)N1CCOCC1	96.3% (inactive) and 103% (inactive)
N#CC(=S)Nc1ccc(Cl)c(Cl)c1	19.6% (inactive)
O=C1C(=O)c2ccccc2C(O)=C1CC=C(Cl)Cl	50.1% (inactive) and 52.6% (inactive)
CCOC(=O)C1=C(C)NC(C)=C(C(=O)OCC)C1	91.9% (inactive) and 96.9% (inactive)
COc1ccc(CCO)cc1	104% (inactive)
COc1ccc(/C=N/Nc2nc3ccccc3s2)cc1	94.8% (inactive)
Nc1ccccc1SC1CC(=O)N(c2ccc(I)cc2)C1=O (configuration not stated)	93.3% (inactive)
Clc1ccc2c(c1)N(C1CCCN(Cc3ccccc3)C1)c1ccccc1S2 (configuration not stated)	22.6% (inactive)
COc1ccc([N+](=O)[O-])cc1OC	91.8% (inactive) and 110% (inactive)
NC(=O)Cc1nc(O)cc(=O)[nH]1	104% (inactive)

SMILES	growth
N=C(N)N1CCc2ccccc2C1	94.5% (inactive) and 88.1% (inactive)
Clc1ccc2sc(-c3ccccc3)nc2c1	72.2% (inactive)
COc1cc2oc3cc(=O)cc4oc(-c5ccccc5)cc(c2c2c1CCC(c1ccccc1)O2)c43 (configuration not stated)	100% (inactive)
CC(C)(C)C1=CC(=O)C(C(C)(C)C)=CC1=O	106% (inactive) and 104% (inactive)
Oc1ccc(O)c(-c2ccccc2)c1	78.7% (inactive)
COc1ccc(CCl)c(C)c1OC	101% (inactive)
CCNC1=CC(=O)c2ncccc2C1=O	13.8% (inactive)
O=C1C=CC(=O)N1Cc1ccco1	58.4% (inactive)
CC(C)=NOC(C)C(=O)O (configuration not stated)	103% (inactive)
Cc1cc2nc3ccc(=[N+](C)C)cc-3sc2cc1N	-19.7% (active) and -9.28% (active)
c1ccc2c[n+](Cc3ccc4ccccc4n3)ccc2c1	87.5% (inactive)
COc1cc([C@@H]2c3cc4c(cc3[C@H](O)[C@H]3COC(=O)[C@@H]23)OCO4)cc(OC)c1OC	16.7% (inactive) and 4.24% (active)
NNC(=O)Nc1ccccc1	101% (inactive)
Cc1nc2c(=O)[nH]c(=S)[nH]c2[nH]c1=O	105% (inactive) and 101% (inactive)
Oc1cccnc1CN1CCOCC1	109% (inactive) and 101% (inactive)
O=C1c2ccccc2CN1c1ccccc1	105% (inactive)
COC1C(OC(N)=O)C(O)C(Oc2ccc3c(O)c(NC(=O)c4ccc(O)c(CC=C(C)C)c4)c(=O)oc3c2C)OC1(C)C (configuration not stated)	104% (inactive) and 92.7% (inactive)
C/C=C/C(=O)OCCCCCCCCCCCC	111% (inactive)
